# Only a selection was taken, and hits are over-represented in it overall.
# RORg inh – qHTS for inhibitors of ROR gamma transcriptional activity | Drosophila S2 Gal4-RORgamma UAS-luciferase reporter, 20 h | Potency, µM (highest dose often 53.6 µM), without a hit: at the top dose activity change, negative = inhibition, actives largely listed as inhibitors | hit rate 5.4% among 310,000; note: potency is the fitted concentration of half-maximal effect; % is set by controls: 0 for no effect and ±100 for the full control effect; nearly all actives have a fitted effect of over 60% in size
# Target sequence (P51450 whole entry, looked up, the tested form may be a part): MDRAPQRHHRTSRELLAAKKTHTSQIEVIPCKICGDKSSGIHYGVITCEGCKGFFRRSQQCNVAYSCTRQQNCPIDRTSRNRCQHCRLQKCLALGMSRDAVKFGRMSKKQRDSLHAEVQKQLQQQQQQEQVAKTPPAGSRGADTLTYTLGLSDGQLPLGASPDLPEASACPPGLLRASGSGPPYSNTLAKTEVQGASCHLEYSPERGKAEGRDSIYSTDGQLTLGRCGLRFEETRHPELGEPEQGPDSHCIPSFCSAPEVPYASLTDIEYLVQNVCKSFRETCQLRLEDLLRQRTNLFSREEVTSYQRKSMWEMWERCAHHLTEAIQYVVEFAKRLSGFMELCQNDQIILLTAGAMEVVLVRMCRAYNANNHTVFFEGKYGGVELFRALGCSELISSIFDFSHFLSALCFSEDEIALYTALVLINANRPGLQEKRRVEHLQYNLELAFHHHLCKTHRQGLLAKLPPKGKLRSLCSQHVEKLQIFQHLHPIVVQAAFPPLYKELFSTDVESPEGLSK
#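 Read-out: Photinus luciferase luminescence; inhibitors lower reporter signal. Insect Schneider cells with Gal4-ROR gamma fusion under metallothionein promoter, UAS reporter; 700 uM final copper sulfate induction, 20 hr, ambient temperature.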
# ERG-DNA inh – qHTS for Small Molecule Inhibitors of the ERG Ets/DNA interaction. Transcriptional regulator ERG (Homo sapiens), P11308. fluorescence polarization, His-ERG Ets domain / labelled DNA. Potency, µM (top dose mostly 76.9 µM), for inactives: at the highest dose FP activity, negative = inhibition, most hits filed as inhibitors. hit rate 0.028% among 370,000. AID 624246, 2012; active = well fitted inhibition curve with a large enough effect in the polarisation, with a control signal flat; inconclusive = small, poorly fitted or top-dose-only effect, or effect the other way, or a change in a side signal; inactive = no such curve, though single readings can be large or run the other way; the % refers to the polarisation;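 note: polarization taken with two DNA probes labelled with fluorescein and Texas red; potency is the fitted concentration of half-maximal effect; % of control where 0% means no effect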
#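 His-tagged ERG Ets domain (1 uM in the protein solution; 300mM KCl, 50mM Tris-HCl, 1mM EDTA, 1mM DTT, pH 7.5) received compound, then a probe mix of 5 nM fluorescein-DNA and 100nM Texas-615-DNA. Fluorescence polarization was read for both dyes.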
# a7 integrin act – qHTS for Activators of Integrin-Mediated Alleviation for Muscular Dystrophy | alpha7betagal myoblasts, beta-gal FDG fluorescence, 48 h | Potency, µM (doses to about 38.3 µM), without a hit: at the highest dose activation, hits mostly activators | hit rate 0.064% among 350,000 | AID 624291, 2012;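 note: potency is the fitted concentration of half-maximal effect; 100% = response of the positive control SU9516; nearly all actives have a fitted effect of over 60% in size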
#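 Alpha7betagal+/- myoblasts (passage 13) were plated 16-24 hr, then exposed to compounds (1:260 dilution of DMSO stock) for 48 hours at 37C. After MPER lysis, β-galactosidase reporter activity was read as FDG fluorescence (ex 480/em 540) after 30 minutes.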
# Giardia kill – Small Molecules that selectively kill Giardia lamblia: qHTS | hit rate 0.15% among 340,000 | Giardia lamblia trophozoite viability | activity change, % at 7.66 µM, hits read low; in the data active = activity change below about -80%; inconclusive = between about -30% and that limit;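 note: parasites exposed to compound for two days anaerobically before the ATP read; % is set by controls: 0 for no effect and ±100 for the full control effect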
#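 Anaerobic 48 hrs incubation at 37 deg C of 100 trophozoites/well with test compounds; ATPLite 1-Step luminescence, 15-30 min RT, reports cellular ATP as viability.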
# VP16 counter – VP16 counterscreen qHTS for inhibitors of ROR gamma transcriptional activity | Drosophila S2 Gal4-VP16 UAS-luciferase, luminescence, 20 h | AID 2546, 2010 | hit rate 3.5% among 310,000 | Potency, µM (titrated, usually from 53.6 µM), for the others: at the top dose activity, negative = inhibition, most hits filed as inhibitors;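 note: Gal4-VP16 expression switched on by copper sulfate through the metallothionein promoter; potency is the fitted concentration of half-maximal effect; % is set by controls: 0 for no effect and ±100 for the full control effect; nearly all actives have a fitted effect of over 50% in size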
# * hit, by the source's call; ? = inconclusive; . = no result given; [ ] = remark or other dose. Unless noted, calls come from the whole dose curve; as a rule, active = well fitted curve in the direction sought with a large enough effect; inconclusive = small, poorly fitted or top-dose-only effect, or another doubt; inactive = no such curve, though single readings can be large; an effect the other way counts as inactive or inconclusive.
SMILES,RORg inh,ERG-DNA inh,a7 integrin act,Giardia kill,VP16 counter
O=C(NNc1c2ccccc2nc2ccccc12)c1ccccc1Cl,-21%,-5%,-19%,-18,-13%
CC(C)N(c1ccccc1)c1ccc(NC(=S)NCCN(C)C)cc1,1%,-5%,-60%,-4,-4%
C=CCc1ccccc1OCC(O)CN1CCN(CCN2C(=O)c3cccc4cccc(c34)C2=O)CC1 (centres undefined),-97%,-5%,-49%,-19,11µM*
Cc1nc(NC(=O)/C=C/c2ccccc2)sc1C(=O)Nc1ccc(Cl)cc1,-38%,-6%,-6%,10,?
c1cc(CN2CCCNCCNCCCNCC2)ccc1CN1CCCNCCNCCCNCC1,-26%,.,.,.,-18%
Cc1noc(NC(=O)c2ccc(Cl)c(Cl)c2)c1Cl,?,13%,2%,-6,18µM*
O=C(NCC1CCCCC1)c1cccc([N+](=O)[O-])c1,17%,5%,1%,5,4%
COc1cc(OC)c(NC2(c3ccccc3)C(=O)c3ccccc3C2=O)cc1Cl,.,7%,.,.,.
O=C(NCC1CCCO1)C(c1ccc(F)cc1)N(CC1CCCO1)C(=O)c1ccc(-c2ccccc2)[nH]1 (centres undefined),?,0%,7%,-1,-1%
COc1ccc(Oc2ncc3nc(-c4ccc(F)cc4)c(=O)n(CCC#N)c3n2)cc1,3%,.,.,.,-15%
Cc1cc(C)cc(NC(=S)Nc2cccc3cnccc23)c1,13µM*,-9%,-16%,-17,?
COCCNc1nc(-c2ccccc2Cl)nc2ccccc12,39%,.,.,.,-14%
CCCN1CNC(=S)N(c2cc(C)ccc2C)C1,13µM*,2%,-8%,16,11µM*
CCCCCC=CCC=CCCCCCCCC(=O)OCC,0%,.,.,.,-1%
COc1ccccc1OCC(=O)N/N=C/c1c(O)ccc2ccccc12,2.8µM*,.,.,.,2.5µM*
O=C(NCCOc1ccccc1F)c1cc(F)c(F)cc1Cl,?,2%,6%,2,?
CCCOc1ccc(S(=O)(=O)NCCCN2CCOCC2)c2ccccc12,10µM*,0%,11%,1,-27%
Cn1nc(-c2ccc(Cl)cc2)c2cc(C(=O)N3CCN(c4ccccn4)CC3)sc21,18%,-5%,-1%,-16,13µM*
COc1ccccc1-c1nnc(NC(=O)C(C)SC2=NCCS2)s1 (centres undefined),13µM*,-13%,-2%,8,?
O=c1n(Cc2cc3c(cc2Cl)OCO3)c(=O)n2n1CC[C@H]1/C(=N\OC[C@@H](O)COCc3ccco3)[C@H]3O[C@@H]3[C@@H](O)[C@@H]12,-11%[10 µM],.,.,.,-8%[10 µM]
COc1cccc(/C=N/NC(=O)CC(=O)NCCc2ccccc2)c1OC,25%,-12%,-11%,-6,-7%
Clc1ccccc1N=C1NN=C(c2cccs2)CS1,11µM*,17%,-24%,0,?
CC(C)N(Cc1ccccc1)C(=S)NC1CCCCC1,13µM*,-4%,-14%,-12,?
Cc1nc2c(o1)C(=O)c1ccccc1C2=Nc1ccccc1,.,.,-56%,-101*,.
COc1cccc(/C=N/Nc2ccnc(=O)[nH]2)c1O,4µM*,11%,-13%,-11,8.9µM*
SMILES,RORg inh,ERG-DNA inh,a7 integrin act,Giardia kill,VP16 counter
CCCCS(=O)CC(COCc1ccccc1)OC(=O)CSc1nc(C)cc(C)n1 (centres undefined),9%,-8%,7%,5,-3%
O=C(NC1CC1)C1CCN(C2CCN(C(=O)Cc3ccc4c(c3)OCO4)CC2)CC1,10µM*,8%,-20%,-15,-16%
CCCOc1ccc(-c2c(C(=O)N/N=C/c3ccc(OCC)cc3)nnn2-c2nonc2N)cc1,10µM*,-8%,-7%,11,10µM*
CN(C)c1ccc(N=Nc2nc3ccccc3n2C)cc1,0.4µM*,30%,-46%,4,1.3µM*
CCOc1ccc(C2C=C(c3ccc(C)cc3)Nc3ncnn32)cc1 (centres undefined),11µM*,.,.,.,-6%
O=C(NCC1CC1)c1ccc2c3n(nc2c1)-c1ccccc1CO3,14µM*,-4%,-2%,?,?
O=c1c(-c2ccccc2)nc2cnc(N3CCOCC3)nc2n1CCc1ccccc1,-22%,.,.,.,-3%
Nc1nonc1-n1nnc(C(=O)N/N=C/c2cccnc2)c1CSc1ccc(Cl)cc1,26%,-5%,-23%,-7,-10%
O=[N+]([O-])c1ccc(N=Nc2c(Cl)cc(O)cc2Cl)cc1,?,3%,-58%,2,5µM*
O=C(NC(=S)Nc1ccc(F)cc1)c1ccc2c(c1)OCCO2,7.1µM*,-3%,17%,-30,?
COc1ccc2cc(-c3cc(C(=O)OCC(=O)NC4CCS(=O)(=O)C4)c4ccccc4n3)ccc2c1 (centres undefined),2.8µM*,-1%,14%,-88*,1.8µM*
CCOc1cc(C)c(S(=O)(=O)NC2CCCCC2)cc1C,4%,6%,6%,-4,11µM*
COc1cc(OC)cc(C(=O)Nc2nc3ccccc3[nH]2)c1,3.2µM*,-5%,?,-5,5.6µM*
COc1cccc(/C=N/Nc2nn3cnnc3c3ccccc23)c1O,1.4µM*,3%,-16%,26,2.8µM*
CC(=O)c1ccc(NC(=S)NCCc2ccccn2)cc1,?,-5%,-13%,-21,-23%
O=C(Cn1cnc([N+](=O)[O-])n1)N/N=C/c1cc(Cl)ccc1O,7.1µM*,9%,-32%,12,?
CC(=O)N1CCCC1c1nc2ccccc2n1Cc1cccc(Cl)c1 (centres undefined),.,0%,.,.,.
Cc1ccc(NC(=S)NC2CCN(Cc3ccccc3)CC2)cc1,13µM*,-3%,-31%,20,?
O=C1/C(=C/c2cccnc2)CCC/C1=C\c1cccnc1,1.3µM*,4%,-60%,?,2.5µM*
CCCCn1c(-c2sccc2C)n[nH]c1=S,5µM*,-7%,-27%,?,11µM*
Cc1occc1C(=O)NNC(=O)COc1ccc(Br)cc1Br,16%,-16%,-22%,13,2%
Fc1ccccc1NC(=S)NCc1ccccc1,?,17%,-3%,-8,?
CC(C)[C@H](NC(=O)c1ccccc1)C(=O)NC1=NCCS1,.,3%,-17%,-3,.
Cc1ccc(S(=O)(=O)N(C)C[C@H]2Oc3cc(C#Cc4ccccc4)ccc3S(=O)(=O)N([C@H](C)CO)C[C@@H]2C)cc1,.,.,3%,.,.
CCOc1ccc(NC(=O)COC(=O)CCN2C(=O)C3CC=CCC3C2=O)cc1OCC (centres undefined),.,10%[15.4 µM],-19%,6,.
O=C1C(=C2CCCCC2)SC(=S)N1Cc1ccco1,13µM*,-5%,-33%,-12,-1%
O=C(CCCN1C(=O)S/C(=C\c2ccccc2)C1=O)NNC(=O)c1ccccc1O,0.45µM*,-4%,-19%,19,2.5µM*
